# Measurements from PubChem BioAssay AID1445 (SRMLSC, 2008).
# About 910 (0.41%) of roughly 220,000 compounds were called active. The entries come from a sample that favours actives as a whole. Results with a measured potency or affinity are listed apart. Unmarked numbers belong to inactive results.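 Rule for the calls: active = primary inhibition above the hit cutoff, then over 50% inhibition at one or more dose response concentrations (cut at about 23% in these data, passing the limit was not always enough); inconclusive = conflicting primary data, or primary hits not chosen for dose response; inactive = low primary inhibition, or under 50% at every dose.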
# Biological target: Aminopeptidase N (Plasmodium falciparum (isolate 3D7)) (UniProt O96935)
# Sequence (O96935 whole entry, looked up): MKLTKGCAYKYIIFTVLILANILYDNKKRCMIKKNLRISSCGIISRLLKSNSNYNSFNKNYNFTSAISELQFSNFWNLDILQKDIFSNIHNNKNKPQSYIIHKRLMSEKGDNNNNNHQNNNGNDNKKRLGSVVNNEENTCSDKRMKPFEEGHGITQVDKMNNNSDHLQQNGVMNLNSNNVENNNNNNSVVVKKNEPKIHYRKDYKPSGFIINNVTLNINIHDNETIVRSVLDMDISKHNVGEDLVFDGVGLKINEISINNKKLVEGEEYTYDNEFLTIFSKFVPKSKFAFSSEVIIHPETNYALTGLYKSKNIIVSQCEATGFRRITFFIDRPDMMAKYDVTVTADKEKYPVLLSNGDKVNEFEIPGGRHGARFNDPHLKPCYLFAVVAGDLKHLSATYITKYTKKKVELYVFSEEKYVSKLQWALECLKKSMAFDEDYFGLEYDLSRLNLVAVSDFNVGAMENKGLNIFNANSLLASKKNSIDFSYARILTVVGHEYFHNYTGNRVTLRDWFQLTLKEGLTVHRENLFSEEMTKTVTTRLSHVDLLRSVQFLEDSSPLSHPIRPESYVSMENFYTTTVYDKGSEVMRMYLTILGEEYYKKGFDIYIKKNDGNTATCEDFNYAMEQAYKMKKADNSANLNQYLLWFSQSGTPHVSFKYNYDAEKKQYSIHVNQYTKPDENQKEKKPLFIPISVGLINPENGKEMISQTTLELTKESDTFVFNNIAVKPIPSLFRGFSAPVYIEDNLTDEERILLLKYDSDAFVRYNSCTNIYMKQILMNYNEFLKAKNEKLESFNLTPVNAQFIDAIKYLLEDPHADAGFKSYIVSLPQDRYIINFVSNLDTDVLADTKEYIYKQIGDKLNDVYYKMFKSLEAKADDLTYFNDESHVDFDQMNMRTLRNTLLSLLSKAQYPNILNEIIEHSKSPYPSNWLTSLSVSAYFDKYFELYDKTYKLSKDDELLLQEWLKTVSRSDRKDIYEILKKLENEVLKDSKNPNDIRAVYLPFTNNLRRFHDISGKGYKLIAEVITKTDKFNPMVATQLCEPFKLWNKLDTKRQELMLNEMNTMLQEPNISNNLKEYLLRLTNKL
# Assay: P. falciparum M1AAP inhibitors, biochemical, fluorogenic H-Leu-NHMec substrate, 1536-well (AID 1445);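 note: plate controls were DMSO full reaction for no effect and no enzyme background for full effect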
# Settings: recombinant M1AAP, H-Leu-NHMec fluorogenic kinetic assay
# [1] = at 30 µM, stronger effect = higher value unless noted
compound,measurement,setting,value
COc1ccc(CN(C)C(=S)Nc2ccc(OC(F)F)cc2)cc1,inhibition,[1],-1.27%
O=C1CCCc2nc3nc4ccccc4n3cc21,inhibition,[1],-2.88%
CCOc1ccc(-n2c(=S)sc3c(=O)[nH]c(SCC(=O)NCC4CCCO4)nc32)cc1 (configuration not stated),inhibition,[1],18.3%
CC1CCN(C(=O)CSc2nc(N)cc(N)n2)CC1,inhibition,[1],-2.52%
CCOc1ccc(-n2c(=S)sc3c(=O)[nH]c(SCC(=O)NC(C)CC)nc32)cc1 (configuration not stated),inhibition,[1],11.5%
CCN(CC)C(=O)CSc1nc2c(sc(=S)n2-c2ccccc2)c(=O)[nH]1,inhibition,[1],5.01%
CCOC(=O)CSc1nc2c(sc(=S)n2-c2ccc(OCC)cc2)c(=O)[nH]1,inhibition,[1],13.9%
CCOc1ccc2c(c1)c1nnc(SCC(=O)N3CCC(C)CC3)nc1n2C,inhibition,[1],7.57%
CCOC(=O)CC(=O)CSc1nc2c(sc(=S)n2-c2ccccc2)c(=O)[nH]1,inhibition,[1],21.4%
CCOC(=O)CSc1nc2c(sc(=S)n2-c2ccccc2)c(=O)[nH]1,inhibition,[1],7.91%
CCOc1ccc(-n2c(=S)sc3c(=O)[nH]c(SCC(=O)NCc4ccco4)nc32)cc1,inhibition,"at 30 µM, stronger effect = higher value",29.8% (active)
same,inhibition,at 100 µM (top of the series),46.1%
CCCc1ccc(OCC(=O)NNC(=O)c2cccnc2)cc1,inhibition,[1],-2.33%
Cc1cc(C(F)(F)F)nc(Nc2nc(C)c3ccccc3n2)n1,inhibition,[1],10.9%
COc1cc2ccc(=O)oc2cc1OCC(O)C(C)(C)O (configuration not stated),inhibition,[1],14.1%
COc1cccc(/C=N/Nc2nc3ccccc3n3cnnc23)c1,inhibition,[1],0.89%
CCOC(=O)c1cc(-c2ccccc2)n(CCC(=O)N2CCN(c3ccc(OC)cc3)CC2)c1C,inhibition,[1],5.67%
Cc1cc(C)n(/N=C/c2c[nH]c3ccccc23)c(=O)c1C#N,inhibition,[1],5.27%
CCc1ccc(NC(=O)CSc2nc3ccsc3c(=O)n2CCCCCC(=O)O)cc1,inhibition,[1],-11.3%
COc1cc(NC(C)=O)ccc1-c1cc2ccccc2oc1=O,inhibition,[1],4%
COc1ccc(NC(=O)C2CCC(=O)N2)cc1 (configuration not stated),inhibition,[1],3.48%
COc1ccc(C(C(=O)NC(C)(C)C)N(C(=O)CNC(=O)c2cccs2)c2ccc(C)cc2)cc1OC (configuration not stated),inhibition,[1],-2.96%
O=C(COC(=O)c1ccc(Cl)nc1)Nc1ccc(S(=O)(=O)N2CCCC2)cc1,inhibition,[1],9.72%
Nc1ccc(C23CC4CC(CC(C4)C2)C3)cc1,inhibition,[1],1.15%
CC(=O)c1cnc2c(-c3ccc(Cl)cc3)cnn2c1C,inhibition,[1],-0.05%
CCOC(=O)c1cnc2c(-c3ccc(Cl)cc3)cnn2c1C,inhibition,[1],-12.2%
CC(C)(C)C(=O)NC(=S)Nc1ccc(F)cc1,inhibition,[1],4.15%
O=c1cc(-c2ccc(F)cc2F)[nH]c2ccccc12,inhibition,[1],-3.62%
O=c1cc(CN2CCN(S(=O)(=O)c3ccccc3)CC2)nc2sccn12,inhibition,[1],-0.76%
O=c1cc(CSc2ccc(S(=O)(=O)N3CCCCC3)cn2)nc2sccn12,inhibition,[1],24.1% (active)
CC(C)NC(=O)CSc1nnc(COc2ccccc2Cl)o1,inhibition,[1],8.56%
O=c1cc(CSc2nnc(COc3ccccc3Cl)o2)nc2sccn12,inhibition,[1],25.3% (active)
O=c1cc(CN2CCN(S(=O)(=O)c3ccc4ccccc4c3)CC2)nc2sccn12,inhibition,[1],-6.82%
O=c1cc(CSc2nc3cc(Cl)ccc3o2)nc2sccn12,inhibition,[1],4.21%
CN(C)CCCNS(=O)(=O)c1cc(Cl)c(Cl)cc1Cl,inhibition,[1],0.71%
C#CCOC(=O)Nc1ccc(OCC(F)(F)F)nc1,inhibition,[1],-3.37%
O=C(O)Cc1cc(C(=O)Nc2ccc(Br)cc2)sc1-c1ccccc1,inhibition,[1],8.41%
COc1ccc([N+](=O)[O-])cc1NC(=O)C(C)OC(=O)c1cccnc1 (configuration not stated),inhibition,[1],-3.23%
CC(C)[C@H](NC(=O)c1ccc(Cl)c([N+](=O)[O-])c1)C(=O)NCc1ccc(F)cc1,inhibition,[1],3.78%
Cc1cc(NC(=O)c2ccco2)ncc1NC(=O)Cc1ccccc1,inhibition,[1],0.67%
Cc1cc(NC(=O)c2ccccc2)ncc1NC(=O)c1ccco1,inhibition,[1],5.34%
Cc1cc(NC(=O)c2ccco2)ncc1NC(=O)CCc1ccccc1,inhibition,[1],29.7% (active)
CC1CCCC(NC(=O)CCn2c(=S)oc3ccccc32)C1C (configuration not stated),inhibition,[1],3.48%
Cc1ccc(-n2c(-c3nn(C)c(C)c3Cl)n[nH]c2=S)cc1,inhibition,[1],1.9%
CCNC(=O)C1CC(=O)N(Cc2ccc3c(c2)OCO3)C(=Nc2ccc(OCC)cc2)S1 (configuration not stated),inhibition,[1],-1.35%
CCNC(=O)C1CC(=O)N(Cc2ccc3c(c2)OCO3)C(=Nc2ccc(F)cc2)S1 (configuration not stated),inhibition,[1],27% (active)
CNC(=O)C1CC(=O)N(Cc2ccc3c(c2)OCO3)C(=Nc2ccc(F)cc2)S1 (configuration not stated),inhibition,[1],-5.29%
COc1ccc(NC(=S)N2CCN(c3ncccn3)CC2)cc1,inhibition,[1],4.34%
CC1=CC(c2ccccc2)n2nnnc2N1 (configuration not stated),inhibition,[1],-5.78%
c1ccc2c(c1)nc(N1CCOCC1)c1nncn12,inhibition,[1],4.1%
c1cnc(N2CCN(c3nc4ccccc4n4cnnc34)CC2)nc1,inhibition,[1],24.4% (active)
c1ccc(N2CCN(c3nc4ccccc4n4cnnc34)CC2)cc1,inhibition,[1],14.5%
Cc1cc(C)n(Cc2nc3ccccc3n2C)n1,inhibition,[1],-3.79%
CC(C)(C)[C@H]1C=C(C(=O)NC2CC2)O[C@@H](OCc2ccc(CO)cc2)C1,inhibition,[1],1.09%
Cc1ccc(CNC(=O)c2ccc3c(=O)[nH]c4c(C(=O)NCC5CCCO5)sc(=S)n4c3c2)cc1 (configuration not stated),inhibition,[1],23%
CC(=O)NNC(=O)c1sc(=S)n(C)c1C,inhibition,[1],0.62%
CCCCCNC(=O)c1ccc2c(=O)n(CC3CCCO3)c(=O)[nH]c2c1 (configuration not stated),inhibition,[1],4.6%
O=C(NCC1CCCO1)c1sc(=S)n2c1[nH]c(=O)c1ccc(C(=O)N3CCCCC3)cc12 (configuration not stated),inhibition,[1],20.2%
O=C(NCc1ccccc1)c1sc(=S)n2c1[nH]c(=O)c1ccccc12,inhibition,[1],18.5%
CCCCCNC(=O)c1ccc2c(=O)n(CC3CCCO3)c(=S)[nH]c2c1 (configuration not stated),inhibition,[1],5.58%
O=C(NC1CCCCC1)c1sc(=S)n2c1[nH]c(=O)c1ccccc12,inhibition,[1],0.76%
NC(=O)c1sc(=S)n2c1[nH]c(=O)c1sccc12,inhibition,[1],17.2%
COc1nc(Nc2ccc([N+](=O)[O-])cc2)nc(NC2CCCCC2)n1,inhibition,[1],8.38%
O=C(CSc1ncnc2scc(-c3ccccc3)c12)Nc1ccc(C(=O)O)cc1,inhibition,[1],7.21%
Cc1cc(=O)[nH]c(-c2ccccc2O)n1,inhibition,[1],10.9%
CSc1nc2ncc(-c3ccsc3)c(N)n2n1,inhibition,[1],7.33%
COc1ccc(NC(=O)CSc2nnc(Cc3cccn3C)n2-c2ccc(OC)cc2)cc1,inhibition,[1],5.21%
Cc1ccc(C)c(NC2=NS(=O)(=O)c3ccccc32)c1,inhibition,[1],3.34%
O=C(Cc1ccc(S(=O)(=O)N2CCOCC2)s1)NCC1CCCCC1,inhibition,[1],3.48%
COc1ccc(C)cc1NC(=O)c1cc2ccccc2o1,inhibition,[1],-2.39%
CCOC(=O)c1ccc(N=c2sc(C(=O)OC)cc(=O)n2Cc2ccc3c(c2)OCO3)cc1,inhibition,[1],4.78%
COc1cccc(/C=N/n2c(-c3cccs3)n[nH]c2=S)c1,inhibition,[1],4.5%
Cc1onc(-c2ccncc2)c1C(=O)O,inhibition,[1],0.4%
COC(=O)CCC(=O)NNC(=O)Cc1ccccc1,inhibition,[1],1.14%
Cc1ccc(CN2CCN(C(=O)C3CCCO3)CC2)cc1 (configuration not stated),inhibition,[1],-1.62%
Cc1cc2cc(C(c3nnnn3Cc3ccco3)N3CCc4ccccc43)c(=O)[nH]c2cc1C (configuration not stated),inhibition,[1],21.9%
COc1cc(/C=C2\SC(=O)N(Cc3ccc(Cl)cc3)C2=O)cc([N+](=O)[O-])c1O,inhibition,[1],29.4%
CCn1c(O)c(N=NC(=O)C(O)c2ccccc2)c2ccccc21 (configuration not stated),inhibition,[1],5.57%
O=C(C1CCC1)N1CCN(Cc2ccccc2)CC1,inhibition,[1],7.01%
Cc1ccc(C(=O)NCC(=O)OCC(=O)NCCc2ccccc2)s1,inhibition,[1],0.53%
CC1(C)CC(=O)c2cc(OCC(=O)NCCN3CCCc4ccccc43)ccc2O1,inhibition,[1],6.69%
Cc1ccc(N=N/C(=C\O)C(=O)c2ccncc2)cc1,inhibition,[1],27.6% (active)
CCc1cccc(C)c1NC(=O)COC(=O)c1ccc2c(c1)S(=O)(=O)c1ccccc1C2=O,inhibition,[1],1.58%
O=C(N/N=C/c1ccc(Cl)s1)c1ccccc1[N+](=O)[O-],inhibition,[1],9.55%
O=c1sc(/C=N/Nc2ccccc2)c(Cl)n1Cc1ccccc1,inhibition,[1],-3.08%
CC1=C(C(=O)Nc2ccccn2)C(c2ccc(N(C)C)cc2)n2ncnc2N1 (configuration not stated),inhibition,[1],-4.41%
COc1ccc(NC(=O)c2cnc(C)cn2)c2ncccc12,inhibition,[1],1.63%
COCCCNC(=O)c1ccccc1Sc1ccc(NC(C)=O)nc1,inhibition,[1],2.96%
CCOC(=O)C(=O)Nc1nnc(SCc2ccc(F)cc2)s1,inhibition,[1],2.28%
CCOC(=O)CNS(=O)(=O)c1ccc2c3c(cccc13)C(=O)N2CC,inhibition,[1],7.58%
O=C(Nc1ccc2snnc2c1)N1CCSCC1,inhibition,[1],6.62%
COCCCNc1ccc([N+](=O)[O-])cc1C(=O)Nc1cccc(C)n1,inhibition,[1],2.01%
COc1ccc(-n2c(C)cc(/C=C(\C#N)C(=O)NCc3ccco3)c2C)cc1,inhibition,[1],9.23%
C=CCOC(=O)c1cc(-c2ccc(/C=C3\C(=O)NC(=O)C(C#N)=C3C)o2)ccc1Cl,inhibition,[1],46.9% (active)
c1ccc2sc(NC3=NCN(CCN4CCOCC4)CN3)nc2c1,inhibition,[1],-2.82%
CN(NS(=O)(=O)c1ccc(Cl)cc1)c1ncc(C(F)(F)F)cc1Cl,inhibition,[1],3.99%
COc1ccc(-c2cc(=Nc3c(C)n(C)n(-c4ccccc4)c3=O)c3ccccc3o2)cc1,inhibition,[1],10.6%
